Shown is part of a subset that was picked to be rich in hits.
FBPA Giardia inh: Giardia lamblia aldolase inhibition; purified Giardia FBPA; Potency, µM (series often up to 59.6 µM), without a hit: top-dose activity, negative = inhibition, actives largely listed as inhibitors; 0.71% of 290,000 active; AID 2451; note: potency is the fitted concentration of half-maximal effect; % is set by controls: 0 for no effect and ±100 for the full control effect; nearly all actives have a fitted effect of over 55% in size
Target sequence (A8B2U2 whole entry, looked up): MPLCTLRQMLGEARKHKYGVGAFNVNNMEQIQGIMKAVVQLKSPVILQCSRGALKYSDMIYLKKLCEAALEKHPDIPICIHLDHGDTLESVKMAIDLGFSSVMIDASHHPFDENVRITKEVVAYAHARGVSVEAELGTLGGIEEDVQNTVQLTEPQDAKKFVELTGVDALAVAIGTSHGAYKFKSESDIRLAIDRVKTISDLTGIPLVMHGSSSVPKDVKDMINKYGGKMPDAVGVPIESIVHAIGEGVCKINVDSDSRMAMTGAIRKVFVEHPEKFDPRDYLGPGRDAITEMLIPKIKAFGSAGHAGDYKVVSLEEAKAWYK
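Giardia FBPA (40 nM reagent) was preincubated 10 min at RT with compound (up to 57.5 uM final), then substrate plus GAPDH/TPI/NAD/arsenate coupling system with diaphorase/resazurin was added; resorufin fluorescence (525/598 nm) was read after 20 min.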
Cycloheximide cs: counter-screen for Shiga toxin inhibitors: cycloheximide protein synthesis inhibition | cell reporter, cycloheximide protein synthesis inhibition counterscreen | max response, % | 12% of 300,000 active | AID 2314; in the data active = max response mostly above about 13%, no sharp cut-off; inactive = mostly below about 14%; note: read at 38.3 µM for the half of the compounds with a filed dose; 0% is about no effect
Shiga toxin inh: inhibitors of Shiga toxin in Vero cells; 9.2% of 290,000 active; Vero cells, Shiga toxin protein synthesis inhibition reporter; inhibition, % at 38.7 µM; in the data active = inhibition mostly above about 28%, no sharp cut-off; inactive = mostly below about 43%; note: 0% is about no effect
LmPK inhibitor: inhibitors of Leishmania mexicana pyruvate kinase | AID 1721 | 0.37% of 290,000 active | purified LmPK, Kinase-Glo ATP luminescence, 1 h | Potency, µM (highest dose often 57.5 µM), for inactives: top-dose activity change, negative = inhibition, most hits filed as inhibitors; note: potency is the fitted concentration of half-maximal effect; % is set by controls: 0 for no effect and ±100 for the full control effect
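Screened at intermediate enzyme activity to detect both inhibitors and activators: LmPK at 0.1 nM, with a 0.5 nM enzyme column as activation reference. PEP 0.5 mM, ADP 0.1 mM; ATP detected by luminescence after 1 h.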
TbPYK inhibitor: blocks Trypanosoma brucei pyruvate kinase | TbPYK enzyme, Kinase-Glo Plus ATP luminescence, 45 min | Potency, µM (top dose mostly 76.8 µM), for inactives: top-dose activity, negative = inhibition, most hits filed as inhibitors | 0.12% of 410,000 active; note: potency is the fitted concentration of half-maximal effect; % is set by controls: 0 for no effect and ±100 for the full control effect; nearly all actives have a fitted effect of over 50% in size
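Readout: single end-point luminescence (Kinase-Glo Plus, 10 min). Reaction conditions were TbPYK/substrate plus 130 uM ADP, 45 min at RT, pH 7.2 TEA buffer. No-enzyme wells served as controls, and data were normalized before concentration-response fitting.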
RE007 growth inh: less growth of the S. pombe RE007 Vpr strain. S. pombe RE007 Vpr strain, BacTiter-Glo ATP luminescence, 24 h. Potency, µM (series often up to 92.2 µM), without a hit: at the top dose activity change, negative = less growth, actives largely listed as inhibitors. 0.21% of 360,000 active. AID 651644; active = well fitted falling curve with a large enough effect; inconclusive = small, poorly fitted or top-dose-only effect; inactive = no such curve, though single readings can be large or run the other way; note: potency is the fitted concentration of half-maximal effect; % is set by controls: 0 for no effect and ±100 for the full control effect; nearly all actives have a fitted effect of over 50% in size
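Fission yeast RE007 carrying one integrated HIV-1 vpr copy, seeded at OD 0.01 in PMG+AL medium with 23 nL pinned compound. Grown 24 h at 30 degrees; viability read by BacTiter-Glo luminescence after 5 min.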
Numbers without * were called inactive; ? = inconclusive; . = no result given; ! = a repeat was not active; [ ] = dose if it differs, or a comment. Unless noted, calls come from the whole dose curve; as a rule, active = well fitted curve in the direction sought with a large enough effect; inconclusive = small, poorly fitted or top-dose-only effect, or another doubt; inactive = no such curve, though single readings can be large; an effect the other way counts as inactive or inconclusive.

SMILES	FBPA Giardia inh	Cycloheximide cs	Shiga toxin inh	LmPK inhibitor	TbPYK inhibitor	RE007 growth inh
C=CCNC(=S)N/N=C/c1cn(C)c2ccccc12	17%	21*	24	5%	2%	3%
CCC(CC)=NNc1cccc([N+](=O)[O-])c1	-1%	-3	11	5%	-13%	192%
N#CC1=C(N)Oc2n[nH]c(-c3cccnc3)c2C1c1ccc([N+](=O)[O-])o1 (stereo not given)	-20%	20*	54	4%	-14%	-25%
O=C(NNC(=O)C1CC=CCC1)c1ccccc1Cl (stereo not given)	-17%	20*	58	-2%	-2%	7%
Cc1cc(NC(=O)c2ccc(-c3ccccc3F)o2)no1	-4%	79*	186*	-6%	-8%	-5%
O=C(O)c1ccccc1NC(=O)c1ccccc1Nc1ccccc1	8%	14	30	-4%	2%	?
O=S(=O)(c1cccc(Cn2nnc(-c3ccccc3)n2)c1)N1CCOCC1	.	.	.	.	2%	-16%
COCCN1CCN(C(=O)C2CCC(=O)N(CCc3cccc(F)c3)C2)CC1 (stereo not given)	.	0	-3	-1%	-3%	8%
COc1cccc(N2CC(NC(=O)CCCc3ccccc3)CC2=O)c1 (stereo not given)	.	.	.	.	-2%	.
O=C(N/N=C/c1ccco1)c1cccc(NC(=O)c2cccc(Cl)c2)c1	1%	41*	81*	1%	-1%	17%
Cc1scc(C(=O)N/N=C/c2ccc(Cl)s2)c1C	-1%	47*	50*	1%	-2%	-1%
Cc1cc(C(=O)CSc2nnc(-c3ccc(F)cc3)o2)c(C)n1CC1COc2ccccc2O1 (stereo not given)	-6%	-4	2	2%	-11%	-1%
O=C(Nc1ccc(OCc2ccccc2)cc1)c1cccs1	2%	44*	.	7%	-4%	-9%
CC(C)(C)c1ccc(NC(=O)COC(=O)C2=COCCO2)cc1	-14%	21*	91	3%	3%	13%
CNc1ccc(/C=C(\C#N)c2ccccn2)cc1[N+](=O)[O-]	-2%	45*	69*	-7%	1%	1%
NS(=O)(=O)c1ccc(CNc2ccc3ccccc3n2)cc1	?	12	88*	-1%	5%	-12%
O=C(Cc1cccs1)NCc1ccc(Cl)cc1	13%	15*	15	-1%	-12%	-4%
CCCc1cc(-c2n[nH]c(=S)n2CC(C)C)cs1	11%	-2	-8	?	?	23%
Cc1ccc(NC(=O)c2ccc(CSc3ccccn3)cc2)c(O)c1	-13%	10	27	6%	3%	-13%
COc1ccc(C(=O)N/C(N)=N/c2nc3ccccc3o2)cc1	11%	7	7	-1%	-2%	2%
C=CCSc1nc(N)c2c3c(sc2n1)CN(C)CC3	-27%	21*	12	0%	5%	1%
COc1ccc(CNC(=O)c2ccc3nc(-c4ccc(F)cc4)c(-c4ccc(F)cc4)nc3c2)cc1	.	.	.	.	2%	.
CCN(CC)CCCn1c2c(c(SCC(=O)Nc3nc4ccccc4s3)nc1=O)CCC2	.	.	.	.	2%	-27%
Cc1cccc(NC(=S)NC(=O)c2ccc(-c3ccccc3)cc2)n1	-1%	26*	37*	-1%	2%	-14%
CC(OC(=O)CC1CCCC1)C(=O)Nc1ccc(S(N)(=O)=O)cc1 (stereo not given)	.	.	.	.	-2%	6%
SMILES	FBPA Giardia inh	Cycloheximide cs	Shiga toxin inh	LmPK inhibitor	TbPYK inhibitor	RE007 growth inh
Cc1ccc(SCCN2CCN(C)CCC2=O)cc1	5%	28*!	77*	8%	-3%	-19%
CCc1ccc(C(=O)NNc2cc(Cl)ccc2Cl)cc1	0%	2	13	3%	-25%	1%
Cc1oc(C(C)(C)C)c(CN2CCOCC2)c1C(=O)O	-9%	2	-4	-4%	-1%	3%
COc1cc(OC)cc(-c2nc3nc(C)c(CCC(=O)Nc4ccc(F)cc4F)c(C)n3n2)c1	.	.	.	.	1%	.
c1ccc(-n2cnc3cc(NCc4ccco4)ccc32)cc1	-9%	35*	63*	-1%	1%	9%
CN(C)c1ccc(C(CNC(=O)c2ccco2)N2CCCC2)cc1 (stereo not given)	.	26	48*	-7%	-9%	-1%

Compound activity as filed in PubChem BioAssay.
